HT1080 IDH1KD tx = toxicity to HT-1080 IDH1 knockdown cells (counter line). AID 686971. HT-1080 IDH1 knockdown viability, ATP luminescence, 48 h. 2% of 360,000 active. Potency, µM (highest dose often 46.1 µM), usual class: cytotoxic
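Luminescent ATP read-out (CellTiter-Glo, 10 min at room temperature) after 48 h compound exposure at 37 °C gave viability of IDH1-knockdown HT-1080 cells. Activity was normalised to DMSO and cell-free wells, then fitted as concentration-response curves.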
IL1B secr inh = inhibitors of inflammasome signaling (IL-1 beta secretion); THP-1 LPS/ATP IL-1B secretion, AlphaLISA, 16 h; stronger effect = lower value; activity change, % at 57.5 µM; 4.7% of 360,000 active; in the data active = activity change below about -50%; inconclusive = mostly about -30% to -49%
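THP-1 cells pretreated 1 hr with compounds (up to 57.5 uM final), then stimulated with LPS (250 ng/mL final) plus ATP (1.25 mM final); secreted IL-1B measured by AlphaLISA after 16 hr, decreased signal indicating inhibition.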
TDP1 cell noCPT = qHTS for Inhibitors of human tyrosyl-DNA phosphodiesterase 1 (TDP1): qHTS in cells in absence of CPT; DT40 Tdp1-/- hTDP1 cells, no CPT, ATP luminescence, 48 h; Potency, µM (doses to about 46.2 µM), usual class: inhibitors; 15% of 420,000 active; AID 686978, 2013; also: nearly all actives have a fitted effect of over 55% in size
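Stably hTDP1-transfected Tdp1-null chicken DT40 cells were treated with library compounds minus camptothecin and grown for at least 48 hr at 37 °C, after which cellular ATP was quantified by luminescence.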
HT1080-NT tox = kills 2HG-producing HT-1080-NT fibrosarcoma cells | HT-1080-NT fibrosarcoma viability, CellTiter-Glo ATP luminescence, 48 h | Potency, µM (highest dose often 46.1 µM), actives largely listed as cytotoxic | 1.6% of 360,000 active | AID 686970;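 also: NT is the 2HG producing partner of a matched IDH1 knockdown line; nearly all actives have a fitted effect of over 55% in size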
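Luminescent CellTiter-Glo readout after 48 hours of compound exposure at 37 degrees C defined viability of HT-1080-NT cells. Activity was normalized to DMSO wells and cell-free media wells; concentration-response curves were fitted and assigned curve classes.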
TDP1 cell CPT = DT40-hTDP1 cell growth loss with CPT. chicken DT40 Tdp1-/-;hTDP1 cells + 20 nM CPT, ATP luminescence, 48 h. Potency, µM (top dose mostly 46.2 µM), hits mostly inhibitors. 12% of 420,000 active; also: nearly all actives have a fitted effect of over 55% in size
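Chicken DT40 Tdp1-/- cells stably complemented with human TDP1 were seeded at 400 cells/well in medium containing 20 nM camptothecin, exposed to pin-transferred compounds, and grown at 37 °C for at least 48 hr. Viability was read as ATP luminescence.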
Of the large screens only hits and unclear results are named; the others gave an inactive call; ! = not active in a repeat. In the library only some 19% were active in any assay of this set; here they are far more common. Unless noted, calls follow the shape of the dose curve; as a rule, active = well fitted curve in the direction sought with a large enough effect; inconclusive = small, poorly fitted or top-dose-only effect, or another doubt; inactive = no such curve, though single readings can be large; an effect the other way counts as inactive or inconclusive.

COc1cccc(OC)c1OCCN1CCN(C(c2ccccc2)c2ccccc2)CC1	IL1B secr inh -53, TDP1 cell noCPT inconclusive, TDP1 cell CPT inconclusive
O=C(NCCc1ccc(C(F)(F)F)cc1)C1CC(=O)N(c2ccc3c(c2)OCCO3)C1 (stereo unspecified)	TDP1 cell noCPT 21µM, TDP1 cell CPT inconclusive
CCCN1CCN(CCCNC(=O)c2ccc3nc(N4CCCCC4)sc3c2)CC1	none
CCn1c(CCNC(=O)c2cccs2)nnc1SCC(=O)Nc1nc(-c2ccccc2)cs1	TDP1 cell noCPT 10µM, TDP1 cell CPT 16µM
Cc1ccc(S(=O)(=O)N/N=C\c2cn(CC(N)=O)c3ccccc23)cc1	none
CO/N=C/c1ccc(N2CCN(C(=O)c3ccc(F)cc3)CC2)c([N+](=O)[O-])c1	TDP1 cell noCPT 15µM, TDP1 cell CPT 15µM
CCCCn1c(Cn2nc(C(=O)O)c3ccccc3c2=O)nc2cc(S(N)(=O)=O)ccc21	none
COc1ccc(CN2CCN(C(=O)c3ccc(CNS(=O)(=O)c4ccc(C)cc4)cc3)CC2)c(OC)c1OC	TDP1 cell noCPT 13µM, TDP1 cell CPT 13µM
COC(=O)[C@]12CCCCC=C1N(Cc1ccc(Cl)cc1Cl)C(=O)[C@H](CC(=O)NCc1ccc(C)o1)C2	HT1080 IDH1KD tx inconclusive, TDP1 cell noCPT 16µM, HT1080-NT tox inconclusive, TDP1 cell CPT inconclusive
Cc1cc(C)c(S(=O)(=O)c2c(C)cccc2C)c(OCC(C)C)n1	TDP1 cell noCPT 13µM, TDP1 cell CPT 23µM
COc1ccc(C(=O)C[n+]2cc(-c3ccc(OC)cc3)n3c2CCCC3)cc1	HT1080 IDH1KD tx inconclusive, TDP1 cell noCPT 6.5µM, TDP1 cell CPT 9.2µM
COc1cccc(C2C(C(=O)c3cccs3)=C(O)C(=O)N2c2cc(C)on2)c1 (stereo unspecified)	none
CCOCCCn1c(=S)[nH]c2cc(C(=O)NC3CCCC(C)C3C)ccc2c1=O (stereo unspecified)	none
Cc1nnc2sc(SCC(=O)Nc3cccc(Cl)c3)nn2c1=O	none
COCCCn1c(=N)c(C(=O)NCC2CCCO2)cc2c(=O)n3cccc(C)c3nc21 (stereo unspecified)	TDP1 cell noCPT inconclusive
CCN(CC)S(=O)(=O)c1ccc(N2CCN(C)CC2)c(NC(=O)COc2ccc(F)cc2Cl)c1	TDP1 cell noCPT 16µM, TDP1 cell CPT inconclusive
CC(=O)NC(c1cccc(F)c1)c1nc(-c2ccoc2)cs1 (stereo unspecified)	HT1080 IDH1KD tx inconclusive, TDP1 cell CPT inconclusive
CCCn1c(=O)n(-c2ccccc2)c(=O)c2sc3ccccc3c21	TDP1 cell noCPT inconclusive (no result: HT1080 IDH1KD tx, IL1B secr inh, HT1080-NT tox)
CCOC(=O)c1cc2c(ccn2C)n1CC(=O)N(Cc1ccccc1)c1ccc(F)cc1	none
CCOCc1cc(CN2CCN(c3cccc(C(F)(F)F)c3)CC2)c(O)c2ncccc12	TDP1 cell noCPT 6.5µM, TDP1 cell CPT 6.5µM (no result: HT1080 IDH1KD tx, IL1B secr inh, HT1080-NT tox)
COC(=O)[C@@]12CCCCN1[C@H](c1ccc(-c3ccc4c(c3)OCO4)cc1)[C@H]1C(=O)N(C)C(=O)[C@H]12	TDP1 cell noCPT 23.1µM, TDP1 cell CPT 13µM
Cc1cccc(NC(=O)Cn2c(=O)n3nc(CCn4nc(C)cc4C)nc3c3ccccc32)c1	TDP1 cell noCPT 12.6µM, TDP1 cell CPT 17.8µM
COc1ccc(C(C)=O)cc1CSc1nc2ccccc2c(=O)n1-c1cccc(C)c1	TDP1 cell noCPT 18µM, TDP1 cell CPT 18µM
O=C(CNC(=O)c1ccc(Br)cc1)c1ccc(Br)cc1	none
Cc1ccc(C)c(S(=O)(=O)NCc2ccc(C(=O)NCc3ccccn3)cc2)c1	none
O=c1[nH]c2cc([N+](=O)[O-])c(NCCO)c([N+](=O)[O-])c2[nH]1	none
O=C(Oc1c(Cl)cc(Cl)c2cccnc12)c1cccs1	HT1080 IDH1KD tx 21µM, TDP1 cell noCPT inconclusive, HT1080-NT tox 21µM, TDP1 cell CPT 16µM
COc1cc2c(cc1OC)C(c1cccc([N+](=O)[O-])c1)N(C(=O)c1ccc(F)cc1)CC2 (stereo unspecified)	HT1080 IDH1KD tx inconclusive, IL1B secr inh inconclusive, TDP1 cell noCPT 13µM, HT1080-NT tox inconclusive, TDP1 cell CPT 18µM
O=C(Nc1ccccc1)c1cc([N+](=O)[O-])ccc1Cl	TDP1 cell noCPT 28µM!, TDP1 cell CPT 30µM!
C[C@H](NC(=O)c1nc[nH]c1C(=O)NCc1ccc(CNC(=O)OC(C)(C)C)cc1)c1ccccc1	HT1080 IDH1KD tx inconclusive, TDP1 cell noCPT inconclusive, HT1080-NT tox inconclusive, TDP1 cell CPT inconclusive
O=C1c2ccccc2C(=O)N1CCCCc1cn(C[C@H]2CC[C@@H]([C@@H]3CC[C@H](Cn4cc(CCCCN5C(=O)c6ccccc6C5=O)nn4)O3)O2)nn1	TDP1 cell noCPT 16µM, TDP1 cell CPT 16µM
Cc1ccc(C)c(N2CCN(CCCNC(=O)c3ccc4nc(N5CCCCC5)sc4c3)CC2)c1	TDP1 cell noCPT 10.3µM, TDP1 cell CPT 18.4µM (no result: HT1080 IDH1KD tx, IL1B secr inh, HT1080-NT tox)
C[C@@H](CN1C2=NC[C@H](Cc3ccccc3)N2C[C@H]1Cc1ccc(O)cc1)NC(=O)CCC1CCCCC1	HT1080 IDH1KD tx inconclusive, IL1B secr inh inconclusive, TDP1 cell noCPT 12µM, HT1080-NT tox inconclusive, TDP1 cell CPT 7.3µM
O=C(COC(=O)CCC(=O)c1cccs1)Nc1cccc(F)c1	none
CC(C)(C)NC(=O)C(c1ccco1)N(C(=O)Cn1nnc(-c2ccc(F)cc2)n1)c1ccccc1F (stereo unspecified)	HT1080 IDH1KD tx inconclusive, IL1B secr inh inconclusive, TDP1 cell noCPT 16.4µM, TDP1 cell CPT 29.1µM
Cc1cccc(C)c1NC(=O)C1C(c2ccc3c(c2)OCO3)=Nc2ccccc2N1C(=O)c1cccc(C(F)(F)F)c1 (stereo unspecified)	IL1B secr inh -57, TDP1 cell noCPT 7.3µM, TDP1 cell CPT 7.3µM
COc1cc(=O)n2c(c1C(=O)NC(C)c1ccco1)CCN(C(=O)c1cccc(C)c1)CC2 (stereo unspecified)	none (no result: HT1080 IDH1KD tx, IL1B secr inh, HT1080-NT tox)
CCCn1c2ccccc2c2nnc(SCCN3CCOCC3)nc21	HT1080 IDH1KD tx inconclusive, TDP1 cell noCPT inconclusive, TDP1 cell CPT inconclusive
CCOC(=O)C1(Cc2ccccc2C)CCCN(C(=O)c2ccoc2)C1 (stereo unspecified)	TDP1 cell noCPT inconclusive
Clc1ccc(-c2cc3ccccc3nc2N2CCOCC2)cc1	TDP1 cell noCPT inconclusive, TDP1 cell CPT inconclusive
Cc1ccc2cc(CN(CCc3ccccc3)C(=S)NCCCN(C)C)c(=O)[nH]c2c1	HT1080 IDH1KD tx inconclusive, IL1B secr inh inconclusive, TDP1 cell noCPT 25.9µM, HT1080-NT tox 25.9µM, TDP1 cell CPT inconclusive
COc1cc(-c2nnc(SCC(=O)N3c4ccccc4Sc4ccccc43)o2)cc(OC)c1OC	TDP1 cell noCPT 8.2µM, TDP1 cell CPT inconclusive
CN(CC(=O)Nc1ccc(Cl)cc1)C(=O)CNC(=O)c1ccc(Br)o1	none
COC(=O)[C@]12CCCCC=C1N(Cc1ccc(Cl)cc1Cl)C(=O)[C@H](CC(=O)NCCc1ccccc1OC)C2	HT1080 IDH1KD tx inconclusive, IL1B secr inh -61, TDP1 cell noCPT inconclusive, HT1080-NT tox inconclusive, TDP1 cell CPT inconclusive
O=C(CSc1nc(=O)n2ccccc2n1)NC1CCCCC1	none
